Laboratory results as given in the supplement of paper PMC8253809.
Several values for one entry are separate records, joined by “and”; a condition that tells them apart may be missing. Equal values may be shown once.

Legend:
Assay in all cases: growth inhibition (% activity, log2 RLU normalised to DMSO / staurosporine); higher = more growth inhibition
Settings in all cases: 33 µM
DIPGX29 = tested on: DIPGX29 (H3.3 K27M diffuse intrinsic pontine glioma line)
Outline: (§1)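 The growth-inhibition value comes from CellTiter-Glo luminescence, log2-transformed, normalised per plate to % activity between solvent and positive control wells, and taken as the median over replicates. Treatment of pHGG cell lines and H9-derived neural stem cells with approved drugs was at a single final concentration of about 33 μM, in triplicate, for 7 days at 37 °C, 5% CO2.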

DIPGX37 = tested on: DIPGX37 (H3.3 K27M diffuse intrinsic pontine glioma line)
Outline: as §1

DIPGX7 = tested on: DIPGX7 (H3.3 K27M diffuse intrinsic pontine glioma line)
Outline: as §1

DIPGX9 = tested on: DIPGX9 (diffuse intrinsic pontine glioma line)
Outline: as §1

HGGX39 = tested on: HGGX39 (paediatric high-grade glioma line)
Outline: as §1

HGGX6 = tested on: HGGX6 (H3.3 G34R paediatric high-grade glioma line)
Outline: as §1

HNSC = tested on: HNSC
Outline: as §1

SUDIPGIV = tested on: SUDIPGIV (diffuse intrinsic pontine glioma line)
Outline: as §1

SUDIPGVI = tested on: SUDIPGVI (diffuse intrinsic pontine glioma line)
Outline: as §1

SUDIPGXIII = tested on: SUDIPGXIII (diffuse intrinsic pontine glioma line)
Outline: as §1

SMILES | growth inhibition (DIPGX29) | growth inhibition (DIPGX37) | growth inhibition (DIPGX7) | growth inhibition (DIPGX9) | growth inhibition (HGGX39) | growth inhibition (HGGX6) | growth inhibition (HNSC) | growth inhibition (SUDIPGIV) | growth inhibition (SUDIPGVI) | growth inhibition (SUDIPGXIII)
O=C(O)CCCC[C@@H]1SC[C@@H]2NC(=O)N[C@@H]21 | 0.444% | 0.747% | 0.534% | 1.28% | 2.04% | 2.52% | -1.69% | 1.07% | 1.25% | 0.684%
C[C@]12C=CC(=O)N[C@@H]1CC[C@@H]1[C@@H]2CC[C@]2(C)[C@@H](C(=O)Nc3cc(C(F)(F)F)ccc3C(F)(F)F)CC[C@@H]12 | -0.354% | -0.558% | -0.437% | 0.309% | 0.618% | 1.03% | -1.51% | -0.237% | -0.00919% | -0.463%
NC(N)=Nc1nc(CSCC/C(N)=N/S(N)(=O)=O)cs1 | -1.68% | -1.77% | -1.85% | -0.682% | -0.78% | -1.75% | -0.722% | -1.56% | -8.72% | -0.00988%
CCn1cc(C(=O)O)c(=O)c2cc(F)c(N3CCN(C)CC3)cc21 | 0.946% | 0.351% | 1.65% | 1.44% | 2.84% | 0.565% | 3.22% | 1.47% | 1.27% | 1.57%
CC1Cc2ccccc2N1NC(=O)c1ccc(Cl)c(S(N)(=O)=O)c1 (stereo not given) | -2.32% | 0.265% | -1.54% | -0.538% | 0.759% | 0.259% | -4.15% | -2.59% | -1.16% | -1.46%
CN(Cc1cnc2nc(N)nc(N)c2n1)c1ccc(C(=O)N[C@@H](CCC(=O)O)C(=O)O)cc1 | 1.2% | 1.21% | 2.57% | 0.922% | 3.95% | 1.8% | 2.32% | -0.562% | 3.38% | 0.468%
COc1ccc2[nH]cc(CCNC(C)=O)c2c1 | -2.35% | -0.423% | -1.32% | -1.49% | -1.11% | -2.19% | -1.52% | -1.67% | -0.827% | -1.28%
CN(C(=O)CN(CCO)CC(=O)N(C)C(C)(C)Cc1ccccc1)C(C)(C)Cc1ccccc1 | 11.3% | 3.37% | 29% | 4.47% | 9.74% | 2.56% | 53.1% | 3.05% | 6.12% | 10.4%
COC(=O)C1=C(C)NC(C)=C(C(=O)OCCN(C)Cc2ccccc2)C1c1cccc([N+](=O)[O-])c1 (stereo not given) | 1.83% | 4.39% | 2.64% | 2.12% | 6.81% | 0.277% | 13% | 3.58% | -1.74% | 2.92%
CO[C@@H]1[C@@H](OC(N)=O)[C@@H](O)[C@H](Oc2ccc3c(O)c(NC(=O)c4ccc(O)c(CC=C(C)C)c4)c(=O)oc3c2C)OC1(C)C | -0.0643% | 3.02% | 1.66% | 0.55% | 3.59% | -2.58% | 12.1% | 4.51% | 2% | -0.64%
OC[C@H]1O[C@H](O[C@]2(CCl)O[C@H](CCl)[C@@H](O)[C@@H]2O)[C@H](O)[C@@H](O)[C@H]1Cl | -2.41% | -0.64% | -2.77% | -3.01% | -2.1% | -2.77% | -5.57% | -0.426% | -3.09% | 0.882%
CCc1c2c(nc3ccc(OC(=O)N4CCC(N5CCCCC5)CC4)cc13)-c1cc3c(c(=O)n1C2)COC(=O)[C@]3(O)CC | 6.04% and 11.2% | 2.87% and 1.26% | 5% and 16.3% | 7.83% and 32.1% | 13.7% and 30.1% | 7.49% and 10.4% | 55.3% and 54.4% | 49.3% and 46.9% | 1.04% and 3.21% | -12% and 3.28%
Cc1c(N(C)C)c(=O)n(-c2ccccc2)n1C | -0.911% | -0.00267% | 0.576% | -1.42% | 2.61% | -1.31% | -0.0115% | -1.34% | -0.66% | 0.298%
C[C@@](Cc1ccc(O)c(O)c1)(NN)C(=O)O | -0.229% | 0.519% | -0.935% | 2.31% | -0.733% | 0.427% | -1.19% | 0.65% | 2.9% | 1.25%
CN[C@H]1CC[C@@H](c2ccc(Cl)c(Cl)c2)c2ccccc21 | 13.3% | 6.8% | 6.25% | 4.32% | 7.5% | 7.73% | 55% | 3.54% | 6.72% | 1.68%
CC(O)(P(=O)(O)O)P(=O)(O)O | -0.191% | 1.06% | -0.11% | -0.168% | -1.7% | 1.43% | -0.64% | -0.506% | 1.73% | 0.673%
COC(=O)C1=C(C)NC(C)=C(C(=O)OCCN2CCN(C(c3ccccc3)c3ccccc3)CC2)C1c1cccc([N+](=O)[O-])c1 (stereo not given) | 5.69% | 6.99% | 4.72% | 4.03% | 8.12% | 5.46% | 73% | 3.75% | 6.07% | 22%
CC(C[N+](C)(C)C)OC(N)=O (stereo not given) | -2.19% | 0.0509% | -1.77% | 0.0426% | -1.35% | -2.06% | -4.04% | -1.69% | -2.52% | 0.126%
Cc1cc(C2CCCCC2)n(O)c(=O)c1 | 68.5% and 63.3% | 7.69% and 8.51% | 54.5% and 43.2% | 68.8% and 56.5% | 8.59% and 9.1% | 67.5% and 63.6% | 81.5% and 63.9% | 13.4% and 8.52% | -4.21% and -2.85% | 21.3% and 10.6%
OCCOCCN1CCN(C2=Nc3ccccc3Sc3ccccc32)CC1 | 0.62% | 0.529% | 4.12% | 1.36% | 2.86% | 2.19% | 0.74% | -0.167% | -0.798% | 1.66%
C[C@@H]1[C@H](O)[C@@H](C)/C=C/C=C/C=C/C=C/C=C/C=C/C=C/[C@H](O[C@@H]2O[C@H](C)[C@@H](O)[C@H](N)[C@@H]2O)C[C@@H]2O[C@](O)(C[C@@H](O)C[C@@H](O)[C@H](O)CC[C@@H](O)C[C@@H](O)CC(=O)O[C@H]1C)C[C@H](O)[C@H]2C(=O)O | 1.5% | 0.689% | 0.985% | 2.51% | 1.45% | 3.13% | 2.79% | -0.529% | 0.154% | 1.88%

SMILES | growth inhibition (DIPGX29) | growth inhibition (DIPGX37) | growth inhibition (DIPGX7) | growth inhibition (DIPGX9) | growth inhibition (HGGX39) | growth inhibition (HGGX6) | growth inhibition (HNSC) | growth inhibition (SUDIPGIV) | growth inhibition (SUDIPGVI) | growth inhibition (SUDIPGXIII)
Cc1nc2n(c(=O)c1CCN1CCC(c3noc4cc(F)ccc34)CC1)CCCC2O (stereo not given) | -0.21% | -0.0675% | 0.542% | 0.251% | 1.52% | -1.12% | 23.4% | 2.36% | -0.7% | -0.0722%
CCOc1cc(CC(=O)N[C@@H](CC(C)C)c2ccccc2N2CCCCC2)ccc1C(=O)O | 0.598% | -0.0763% | 1.67% | -0.0677% | 0.171% | -1.18% | -2.28% | -0.496% | -6.9% | -1.55%
COc1ccc(-n2nc(C(N)=O)c3c2C(=O)N(c2ccc(N4CCCCC4=O)cc2)CC3)cc1 | -1.17% | -0.875% | 0.291% | 0.547% | 1.79% | 1.04% | -3.66% | -1.21% | 1.14% | 0.63%
CC(S)C(=O)NCC(=O)O (stereo not given) | 0.154% | -1.2% | -0.0217% | 1.07% | 2.86% | 0.336% | 0.528% | -0.0269% | -0.507% | -0.969%
CCCCOc1cc(C(=O)OCCN(CC)CC)ccc1N | 0.216% | -0.547% | 1.69% | 0.918% | 14.2% | 9.49% | -2.2% | 4.07% | -0.0266% | 2.42%
CCCNC(C)C(=O)Nc1ccccc1C (stereo not given) | -1.66% | 0.68% | -1.19% | -0.603% | 0.299% | -0.0141% | -2.37% | -1.79% | -0.942% | -0.434%
C[N+]1(C)CCC(=C(c2ccccc2)c2ccccc2)CC1 | 1.61% | 4.65% | 2.7% | 2.75% | 2.04% | -0.684% | 23.1% | 4.27% | 8.89% | 1.56%
CC(C)(C)c1cc(C(C)(C)C)c(NC(=O)c2c[nH]c3ccccc3c2=O)cc1O | 7.53% | 4.87% | 25.1% | 8.47% | 22.4% | 15.2% | 11.9% | 9.36% | 2.56% | 2.28%
Cn1c(=O)c2c(ncn2CC(O)CO)n(C)c1=O (stereo not given) | 1.16% | 3.99% | 1.95% | 1.42% | 2.44% | -0.962% | 2.09% | 1.65% | 3.1% | -0.692%
N#C[C@@H]1CCCN1C(=O)CNC12CC3CC(CC(O)(C3)C1)C2 | -0.11% | -0.458% | -0.508% | -1% | 0.579% | -2.32% | 14.2% | 0.0993% | -3.27% | -3.49%
O=C(Nc1c(Cl)cncc1Cl)c1ccc(OC(F)F)c(OCC2CC2)c1 | 2.05% | 4.42% | 2.92% | 2.71% | 4.08% | 2.51% | 2.92% | 7.2% | 6.56% | -0.978%
CC(C)Cn1cnc2c(N)nc3ccccc3c21 | 0.9% | 3.11% | 0.885% | 0.567% | 1.26% | 2.84% | 0.687% | 0.0825% | 3.61% | 0.156%
CCCCCCCCCCC[C@@H](C[C@@H]1OC(=O)[C@H]1CCCCCC)OC(=O)[C@H](CC(C)C)NC=O | -2.1% | -1.45% | -1.06% | -1.8% | -0.97% | 0.864% | -6.06% | -1.86% | -3.34% | 0.12%
Cc1cccc(Nc2ccccc2C(=O)O)c1C | -4% | -1.52% | 3.05% | -3.62% | -3.34% | -4.45% | 9.87% | -8.08% | -6.14% | -0.652%
O=C(CCCN1CCN(c2ccccn2)CC1)c1ccc(F)cc1 | 1.87% | 0.83% | 5.21% | 1.29% | 4.4% | 3.31% | 1.17% | 0.0159% | -3.95% | 2.26%
Nc1ccn(C2CSC(CO)O2)c(=O)n1 (stereo not given) | 0.0189% | 0.319% | -0.231% | 0.518% | 0.787% | -0.895% | 1.26% | -0.385% | 1.46% | 0.705%
Clc1cccc(Cl)c1NC1=NCCN1 | 1.49% | -3.42% | 1.12% | 0.614% | 1.32% | 0.951% | 2.98% | 0.943% | -1.83% | -1.09%
NC(=O)c1ncn([C@@H]2O[C@H](CO)[C@@H](O)[C@H]2O)c1N | 1.44% | 1.81% | 1.73% | 2.02% | 2.08% | 0.815% | 5.91% | 0.00762% | 2.75% | -1.11%
Cc1c(-c2ccccc2)oc2c(C(=O)OCCN3CCCCC3)cccc2c1=O | -0.48% | -1.55% | 0.152% | -0.867% | 0.0272% | 0.269% | -2.8% | -0.209% | -3.08% | -2.91%
Nc1nc(NC2CC2)c2ncn([C@H]3C=C[C@@H](CO)C3)c2n1 | 1.7% | 3.27% | 1.17% | 1.56% | 3.46% | 3.46% | 0.755% | 2.42% | 3.29% | 0.173%
